Bioassay records (PubChem BioAssay)
An excerpt weighted towards active compounds, which were near 0.51% of everything screened.
phage Ecoli inh: E. coli growth loss with phage present; growth absorbance; inhibition, % at 11.9 µM; 360,000 tested, 0.26% active; in the data active = inhibition above about 11%
Tat transport: inhibitors of E. coli Tat protein transport; E. coli MC4100 TorA-mCherry Tat export, fluorescence; AID 488895; inhibition, % at 10 µM; 340,000 tested, 0.036% active;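 active = mean replicate inhibition at least 50% and at least half of replicates individually reaching 50%; inconclusive = only one of the two criteria met; inactive = neither criterion met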;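 also: exported cargo escapes ClpAP degradation while cytoplasmic cargo is degraded and loses fluorescence; 0% = median of neutral control wells and 100% = median of NaSCN control wells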
AddAB inh: less growth of phage-infected E. coli with AddAB; E. coli expressing H. pylori AddAB, absorbance growth; inhibition, % at 11.9 µM; 330,000 tested, 0.29% active; AID 435030; in the data active = inhibition above about 12%;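 also: 0% = vehicle wells of infected cells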
E coli growth-1: inhibitors of Escherichia coli growth; OD600, 23 h; active compounds read low; OD600 absorbance (no concentration beside the values); 330,000 tested, 0.21% active; AID 1053175;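 active = OD600 absorbance below the run mean of sample wells minus 3.6 SD, in any replicate, cut at about 0.56 in these data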
E coli growth-2: reduces bacterial viability in AddAB counter-screen | inhibition, % at 11.9 µM | 330,000 tested, 0.27% active | E. coli V3065 growth, OD600 absorbance, 18 h;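 active = inhibition above the campaign's mean inhibition across all tested compounds plus 3 SD, cut at about 9.9% in these data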;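 also: uninfected addAB+ strain grown without phage in ampicillin broth; 0% = DMSO wells and 100% = ciprofloxacin 0.95 µg/ml wells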
AddAB conf: confirmation screen: growth loss of phage-infected E. coli expressing H. pylori AddAB; shares compounds with AddAB inh; E. coli V3065 expressing H. pylori AddAB, T4 phage, OD; T4 phage with gene 2 nonsense mutations; inhibition, % at 11.9 µM; 880 tested, 64% active; AID 488942;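 active = mean inhibition above a set limit taken from the earlier primary screen, cut at about 13% in these data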;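 also: higher means less bacterial growth since AddAB block lets phage replicate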
RecBCD counter: reduces growth of phage-infected RecBCD+ E. coli, AddAB inhibitor counter-screen | shares compounds with AddAB inh | E. coli V66 + mutant T4 phage, OD growth | inhibition, % at 11.9 µM | 880 tested, 73% active | AID 488955;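 active = mean inhibition above the mean of solvent-only control wells plus 3 SD, cut at about 4% in these data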;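 also: optical density read after an 18 h incubation at 37 °C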
bact viab count: counter-screen: bacterial growth inhibition; shares compounds with AddAB inh; bacterial viability, absorbance (AddAB counterscreen); inhibition, % at 11.9 µM; 880 tested, 35% active; AID 488956; in the data active = inhibition above about 25%
Numbers without * were called inactive; u = inconclusive; x = not tested or not shown.

SMILES | phage Ecoli inh | Tat transport | AddAB inh | E coli growth-1 | E coli growth-2 | AddAB conf | RecBCD counter | bact viab count
CCCCNC(=O)O[C@H]1C[C@@H]2CCN3C(=O)CCC[C@H]([C@H]1CC)[C@H]23 | 3 | -10 | 15* | x | 2 | -2 | 1 | -4
CCOc1cc(N)c(Cl)cc1C(=O)NCC1CN(Cc2ccc(F)cc2)CCO1 (configuration not stated) | 5 | 3 | 99* | 0.064* | 93* | 101* | 12* | 98*
CCOC1OC(C(=O)N2CCOCC2)=CC(c2cn(C(C)=O)c3ccccc23)C1CCCO (configuration not stated) | x | x | x | 0.666 | x | x | x | x
CCCCCCC(=O)N1CC=CC(c2ccc(OC)cc2)N(Cc2ccc(F)cc2)C(=O)C1 (configuration not stated) | x | x | x | 0.686 | x | x | x | x
COc1ccc(Br)cc1C1C2C=CCC[C@@]2(C)C(=O)N1Cc1ccccc1 (some centres not stated) | x | x | x | 0.68 | x | x | x | x
CCn1cc(C(=O)O)c(=O)c2cc(S(=O)(=O)N3CCCCCC3)ccc21 | -2 | 1 | 0 | 0.6 | 1 | x | x | x
Oc1c(C(Nc2nccs2)c2ccc(C(F)(F)F)cc2)ccc2cccnc12 (configuration not stated) | 9 | -1 | x | 0.7 | x | x | x | x
CCOC(=O)N1CCN(C(=O)CCCn2c(=S)[nH]c3ccsc3c2=O)CC1 | -1 | -7 | 25* | 0.71 | 24* | -6 | -1 | -5
O=C(O)[C@H](O)[C@@H](O)C(=O)O | 0 | -3 | 25* | 0.7 | 5 | -2 | 0 | 0
CN(C)c1ccc(/C=C/c2cccc[n+]2[O-])cc1 | 2 | -8 | 1 | x | 1 | x | x | x
CCN(CC)C(=O)C=Cc1ccccc1 | x | x | x | 0.648 | x | x | x | x
Cc1cc(N/N=C/c2ccc([N+](=O)[O-])o2)nc2ccccc12 | 7 | -1 | 50* | x | 32* | 43* | 4.9* | 13
COc1ccc(Cl)cc1C(=O)Nc1ccc(NC(C)=O)cc1 | 4 | -4 | 1 | 0.71 | 0 | x | x | x
Cc1cc(C(C)(C)C)cc(C)c1CC1=NCCN1 | 3 | -14 | 14* | 0.7 | 10.0* | 53* | 1 | 24
CCc1nnc(NC(=O)C(NC(=O)c2cccc(S(=O)(=O)N3CCOCC3)c2)C(C)C)s1 (configuration not stated) | x | x | x | 0.654 | x | x | x | x
Cn1c(/C=C/c2ccc([N+](=O)[O-])o2)nc2ccccc2c1=O | x | -2 | 63* | 0.44* | 79* | 99* | 29* | 100*
CCCCC=CC(NC(=O)CCc1ccccc1)c1ccccc1 (configuration not stated) | x | x | x | 0.673 | x | x | x | x
COc1ccc(S(=O)(=O)NN=Cc2ccc3c(c2)OCO3)c(OC)c1 | x | x | x | 0.708 | x | x | x | x
CCN1/C(=C/C=C/c2oc3ccc(-c4ccccc4)cc3[n+]2CC)Oc2ccc(-c3ccccc3)cc21 | 9 | -15 | 12* | 0.74 | 12* | 8 | 5.6* | 6
O=c1oc(C(O)c2ccccc2)cc2ccccc12 (configuration not stated) | x | x | x | 0.641 | x | x | x | x
O=C(CCN1CCCCC1)NNC(=S)NC(=O)c1ccc(Br)cc1 | -3 | -1 | 0 | 0.6 | -1 | x | x | x
C=CCSc1nc2sc(C)c(C)c2c(=O)[nH]1 | 2 | -6 | 17* | 0.71 | 8 | -2 | 1 | -2
COC(=O)c1cc(=O)n(CCc2ccccc2)c(=Nc2ccc(F)cc2)s1 | 2 | 4 | 99* | 0.79 | 99* | 0 | 1 | -2
O=C(COC(=O)COc1ccccc1)Nc1ncc([N+](=O)[O-])s1 | 2 | -10 | 13* | 0.59 | 7 | 33* | 5.7* | 15
CN(C)CCOc1ccc(-c2c(-c3ccsc3)sc3ccccc23)cc1 | 2 | 9 | -1 | x | -2 | x | x | x
COc1ccc(C2=CC(=O)CC(c3ccc(OC)cc3)C2)cc1 (configuration not stated) | 2 | 0 | 16* | x | 10* | -4 | 1 | -2
